Test results: PubChem BioAssay AID1159580 (chemical genetic matrix, 2015)
Out of some 5,500 compounds screened, about 2,000 (36%) were called active. About 18% were inconclusive and are not listed. No stated cut-off is given here; in the data, active means normalized growth mostly below about 0.91 (no sharp cut-off); inconclusive means no clear call, values can overlap the other calls; inactive means mostly above about 0.92. Some of the results follow. Where a SMILES comes first, the peptide text is derived from it.

Experiment: chemical genetic growth profiling, strain panel (AID 1159580);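 further: tested at 20 µM; growth read once vehicle control cultures reached saturation at 30 °C; 1 = growth at the plate median or of vehicle wells; lower values mean less growth of the strain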
Details: S. cerevisiae deletion strains, growth OD

Measured: normalized growth

CC(C)C[C@H](N)C(=O)N[C@@H](C)C(=O)O (H-Leu-Ala-OH)
inactive: locus YHR030C, strain SLT2, active compounds read low 1.01 | locus YHR079C, strain IRE1, active compounds read low 1.01 | locus YJL095W, strain BCK1, active compounds read low 1.02 | locus YJR066W, strain TOR1, active compounds read low 0.975 | locus YLR113W, strain HOG1, active compounds read low 1.02 | locus YNL183C, strain NPR1, active compounds read low 0.954 | locus YOR231W, strain MKK1, active compounds read low 1.03 | locus YPL256C, strain CLN2, active compounds read low 1.02
